# From PubChem BioAssay (NCI)
# The panel holds about 83,000 compounds, 20% with a hit somewhere; the sample as a whole holds those more often.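 Growth was measured after 48 h exposure to one concentration of compound in 96-well plates. Values under 10 count as active.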 Unmarked numbers belong to inactive results. Calls of active or inactive are those of the source.
# System: HL-60(TB) leukemia
# Assay: NCI-60 one-dose screen, 48 h (100 = growth as untreated, 0 = no growth, -100 = all killed)
# Conditions: 10 µM unless noted
row,SMILES,growth
1,COc1ccc(OC)c(C2OC(c3ccc4ccccc4c3O)=NN2C(C)=O)c1 (centres undefined),19%
2,CC1/C=C/C=C/C=C/C=C/C=C/C=C/C=C/C(O[C@@H]2O[C@H](C)[C@H](O)[C@@H](O)[C@@H]2N)CC(O)C(C(=O)O)C(O)CC(=O)CC(O)CC(O)CC(O)CC(=O)CCCC(=O)CC(=O)OC1C(C)CC(C)C(O)CC(=O)c1ccc(N)cc1 (some centres undefined),-60.3% (active)
3,CSc1nc2sc3cc(Cl)c(Cl)cc3n2c(=N)c1C#N,110%
4,COCCOCCOCc1n(Cc2ccc3ccccc3c2)c2ccccc2[n+]1Cc1ccc2ccccc2c1,-53.5% (active)
5,O=C1OC(c2ccccc2)=N/C1=C\c1ccc([N+](=O)[O-])cc1,119%
6,O=C1OCC2=C1C(c1ccc(Cl)c(Cl)c1)c1cc3c(cc1N2CCO)CCC3 (centres undefined),-13.1% (active)
7,COc1ccc(OC)c(/C=C/c2nnc(Nc3ccc(Cl)cc3)o2)c1,80.6%
8,COc1cc(-c2nc(C(=O)NCC(=O)NO)nn2-c2ccc(Cl)cc2)cc(OC)c1OC,97.4%
9,C=C1C(=O)O[C@H]2[C@H]1CC/C(COC(=O)/C=C/c1cccnc1)=C\CC[C@@]1(C)O[C@@H]21,-28% (active)
10,C=C1C(=O)O[C@H]2[C@H]1CC/C(COC(=O)NCc1ccc(Cn3c(=O)sn(CCCC)c3=O)cc1)=C\CC[C@@]1(C)O[C@@H]21,-33.2% (active)
11,COc1ccc(Nc2cnc3cc(NS(=O)(=O)c4ccc(C)cc4)ccc3n2)cc1,70%
12,O=C1/C(=C/c2ccc(F)cc2)CN(C(=O)C(Cl)Cl)C/C1=C\c1ccc(F)cc1,-34% (active)
13,O=C(/C=C/c1cc(CN2CCOCC2)c(O)c2ncccc12)c1cc(CN2CCOCC2)c(O)c2ncccc12,22%
14,CC1(C)[C@H](O)CC[C@]2(C)[C@@H]1CC[C@@]13C[C@@H](CC[C@H]12)[C@@](O)(CO)C3,106%
15,Nc1nc(N)c2c(ccc3c2ccn3Cc2cccc([N+](=O)[O-])c2)n1,8.38% (active)
16,O=c1nc(Nc2cccc(Cl)c2)oc2cc(Cl)oc(=O)c12,26.4%
17,O=C1c2[nH]cc(CN[C@@H]3CCCN3)c2C(=O)c2c1c(O)c1ccccc1c2O,-73% (active)
18,N#C/C(=C1C=C/C(=N/O)C(Br)=C/1)c1ccccc1,-20.5% (active)
19,Cc1cc(=O)oc2cc(OCCn3c(C)nn(-c4ccc(Cl)cc4)c3=O)ccc12,-5.7% (active)
20,COc1ccccc1/C=C1\COc2ccc(O)c(O)c2C1=O,-21.9% (active)
21,Nc1ccc(CCCCc2ccccc2)c(Cl)c1,78.7%
22,O=C(N=Nc1c(O)[nH]c2ccccc12)c1cc(-c2ccccc2)on1,97.5%
23,O=c1cc(CSc2nnc(-c3ccccc3)n2-c2ccc(F)cc2)c2ccc3ccccc3c2o1,99.5%
24,COc1cc(C2C=C(c3ccc(C)cc3)Nc3nc(SC)[nH]c(=O)c32)ccc1Oc1ccnc2cc(Cl)ccc12 (centres undefined),104%
